Results as given in PubChem BioAssay AID1159580 (chemical genetic matrix, 2015).
Screen size: about 5,500 compounds; about 2,000 (36%) were called active. About 18% were inconclusive and are not listed. Rule as the data show it: active = normalized growth mostly below about 0.91 (no sharp cut-off); inconclusive = no clear call, values can overlap the other calls; inactive = mostly above about 0.92. This is one part of the list.

Assay: chemical genetic growth profiling, strain panel (AID 1159580);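 also: tested at 20 µM; growth read once vehicle control cultures reached saturation at 30 °C; 1 = growth at the plate median or of vehicle wells; lower values mean less growth of the strain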
Conditions: S. cerevisiae deletion strains, growth OD

Measured: normalized growth

CC1CC[C@]2(NC1)O[C@H]1CC3C4CC[C@H]5C[C@@H](O)CC[C@]5(C)C4CC[C@]3(C)[C@H]1[C@@H]2C (stereo partly specified)
inactive: locus YOL012C, strain htz1 0.203
active: locus YJR066W, strain TOR1, hits give low values 0.471 | locus YKL009W, strain mrt4, hits give low values 0.252 | locus YKL068W, hits give low values 0.135 | locus YKL085W, strain MDH1 (second series), hits give low values 0.0926 | locus YKL085W, strain MDH1, hits give low values 0.0926 | locus YKL160W, strain elf1, hits give low values 0.0907 | locus YKR001C, strain vps1, hits give low values 0.0755 | locus YKR026C, strain gcn3, hits give low values 0.223 | locus YKR091W, strain srl3, hits give low values 0.12 | locus YLL001W, strain dnm1, hits give low values 0.109 | locus YLL026W, hits give low values 0.0788 | locus YLL041C, strain sdh2, hits give low values 0.0915 | locus YLR027C, strain aat2, hits give low values 0.0814 | locus YLR039C, strain RIC1, hits give low values 0.229 | locus YLR058C, strain SHM2, hits give low values 0.0708 | locus YLR102C, strain apc9, hits give low values 0.0841 | locus YLR113W, strain HOG1, hits give low values 0.557 | locus YLR221C, strain rsa3, hits give low values 0.077 | locus YLR258W, strain gsy2, hits give low values 0.0908 | locus YLR262C, strain YPT6 (second series), hits give low values 0.323 | locus YLR268W, strain sec22, hits give low values 0.0945 | locus YLR320W, strain mms22, hits give low values 0.0887 | locus YLR330W, strain CHS5, hits give low values 0.0602 | locus YLR342W, strain FKS1 (second series), hits give low values 0.0855 | locus YLR342W, strain FKS1, hits give low values 0.0932 | locus YLR357W, strain rsc2, hits give low values 0.383 | locus YLR370C, strain arc18, hits give low values 0.0901 | locus YLR371W, strain rom2, hits give low values 0.0788 | locus YLR384C, strain iki3, hits give low values 0.213 | locus YLR418C, strain cdc73, hits give low values 0.141 | locus YML016C, strain PPZ1, hits give low values 0.0661 | locus YML032C, strain rad52, hits give low values 0.105 | locus YML120C, strain ndi1, hits give low values 0.0802 | locus YML124C, strain tub3, hits give low values 0.0853 | locus YMR058W, strain fet3, hits give low values 0.113 | locus YMR078C, strain ctf18, hits give low values 0.0791 | locus YMR125W, strain sto1, hits give low values 0.102 | locus YMR129W, hits give low values 0.0908 | locus YMR205C, strain PFK2, hits give low values 0.124 | locus YMR223W, strain ubp8, hits give low values 0.0843 | locus YMR231W, strain pep5, hits give low values 0.106 | locus YMR263W, strain SAP30, hits give low values 0.0847 | locus YMR307W, strain GAS1, hits give low values 0.145 | locus YNL067W, strain RPL9B, hits give low values 0.0797 | locus YNL071W, strain lat1, hits give low values 0.0674 | locus YNL183C, strain NPR1, hits give low values 0.561 | locus YNL209W, strain ssb2, hits give low values 0.383 | locus YNL233W, strain BNI4, hits give low values 0.0735 | locus YNL248C, strain rpa49, hits give low values 0.101 | locus YNL250W, strain rad50, hits give low values 0.104 | locus YNL271C, strain bni1, hits give low values 0.103 | locus YNL298W, strain CLA4, hits give low values 0.081 | locus YNL307C, strain MCK1, hits give low values 0.0717 | locus YNL322C, strain KRE1 (second series), hits give low values 0.131 | locus YNL322C, strain KRE1, hits give low values 0.0664 | locus YNR049C, strain mso1, hits give low values 0.0984 | locus YNR052C, strain pop2, hits give low values 0.103 | locus YOL006C, strain TOP1, hits give low values 0.15 | locus YOL147C, strain pex11, hits give low values 0.0685 | locus YOR001W, strain rrp6, hits give low values 0.105 | locus YOR061W, strain CKA2, hits give low values 0.117 | locus YOR069W, strain VPS5, hits give low values 0.0792 | locus YOR070C, strain gyp1, hits give low values 0.0794 | locus YOR080W, strain dia2, hits give low values 0.111 | locus YOR083W, strain WHI5, hits give low values 0.198 | locus YOR106W, strain vam3, hits give low values 0.143 | locus YOR136W, strain idh2, hits give low values 0.0918 | locus YOR144C, strain elg1, hits give low values 0.0753 | locus YOR184W, strain ser1, hits give low values 0.0768 | locus YOR231W, strain MKK1, hits give low values 0.573 | locus YOR265W, strain rbl2, hits give low values 0.106 | locus YOR270C, strain vph1, hits give low values 0.111 | locus YOR290C, strain snf2, hits give low values 0.108 | locus YOR316C, strain cot1, hits give low values 0.0772 | locus YPL051W, strain arl3, hits give low values 0.182 | locus YPL078C, strain atp4, hits give low values 0.0844 | locus YPL106C, strain sse1, hits give low values 0.175 | locus YPL240C, strain hsp82, hits give low values 0.084 | locus YPL241C, strain CIN2, hits give low values 0.0689 | locus YPL256C, strain CLN2, hits give low values 0.604 | locus YPR119W, strain clb2, hits give low values 0.0896 | locus YPR141C, strain kar3, hits give low values 0.176 | locus YPR163C, strain tif3, hits give low values 0.0892 | locus YPR167C, strain met16, hits give low values 0.0808 | strain wtn01, hits give low values 0.0731
